Results from PubChem BioAssay (NCATS).
Results filed as inconclusive are left out. A number with no mark means an inactive call. Calls of active or inactive are those of the source. The call rests on the fitted dose curve; in most records, active means well fitted cell-killing curve with a large enough effect; inconclusive means small, poorly fitted or top-dose-only effect, or effect the other way; inactive means no such curve, though single readings can be large or run the other way.

Experiment: qHTS assay to identify small molecule inhibitors of chordoma cells - UCH-1 (AID 1259355); further: nearly all actives have a fitted effect of over 55% in size
Conditions: UCH-1 chordoma viability, CellTiter-Glo, 48 h, combination; series mostly up to 46.1 µM
Outline: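 Cells (800/well) were seeded and left overnight at 37 C, 5% CO2, then treated with drugs at 15 concentrations plus a combination mix of auranofin, camptothecin, doxorubicin, rubitecan and topotecan. Viability after 48hr was read by CellTiter-Glo luminescence.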
On the % scale 0 is the no-effect control and ±100 the full control effect.

| SMILES | outcome | activity, negative = inhibition |
| --- | --- | --- |
| COC(=O)C(c1ccccc1)C1CCCCN1 (stereo not given) | inactive |  |
| CCC1(CC)C(=O)C=CNC1=O | inactive |  |
| CCCCCN(C)CCC(O)(P(=O)(O)O)P(=O)(O)O | inactive |  |
| COC1CC(=C(c2cccs2)c2cccs2)C[N+](C)(C)C1 (stereo not given) | inactive |  |
| O=[N+]([O-])O[C@H]1CO[C@H]2[C@@H]1OC[C@H]2O[N+](=O)[O-] | inactive |  |
| CCCCCCC(=O)CCCCCC/C=C/C[C@@H](O)[C@H](O)[C@@](N)(CO)C(=O)O | inactive |  |
| C[C@]12CCC(=O)C=C1CC[C@@H]1[C@@H]2CC[C@]2(C)C(=O)CC[C@@H]12 | inactive |  |
| O=C(Nc1ccc(Br)cc1)c1cc(Br)cc(Br)c1O | inactive |  |
| CC(=O)NC1CCSC1=O (stereo not given) | inactive |  |
| CCOP(=S)(OCC)Oc1ccc2c(C)c(Cl)c(=O)oc2c1 | inactive |  |
| CN=C1CN(O)C(c2ccccc2)=c2cc(Cl)ccc2=N1 | inactive |  |
| O=C(N/N=C/c1ccc([N+](=O)[O-])o1)c1cc([N+](=O)[O-])cc([N+](=O)[O-])c1O | inactive |  |
| COP(=S)(OC)Oc1ccc(SC)c(C)c1 | inactive |  |
| COC(=O)[C@@H](N)CCCN/C(N)=N/[N+](=O)[O-] | inactive |  |
| O=C1CN=C(c2ccccc2)c2cc([N+](=O)[O-])ccc2N1 | inactive |  |
| Nc1nc(N)nc(NC2CC2)n1 | inactive |  |
| CN1CCC(O)(c2ccc(F)cc2)C(C(=O)c2ccc(F)cc2)C1 (stereo not given) | inactive |  |
| O=C1Nc2ccc(Cl)cc2C(c2ccccc2)=NC1O (stereo not given) | inactive |  |
| CN1C(=O)NC(=O)C(C)(C2=CCCCC2)C1=O (stereo not given) | inactive |  |
| CCCCC/C=C\C/C=C\C/C=C\C/C=C\CCCC(=O)NCC(=O)O |  | -4.51% [at 4.2 µM] |
